The campaign covered roughly 5,500 compounds. About 2,000 (36%) were called active. Another 18% or so got no clear call; they are omitted. Cut-off read from the data, not from the text of the source: active = normalized growth mostly below about 0.91 (no sharp cut-off); inconclusive = no clear call, values can overlap the other calls; inactive = mostly above about 0.92. The list shows a part of the results.
Experiment: chemical genetic growth profiling, strain panel (AID 1159580);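 note: tested at 20 µM; growth read once vehicle control cultures reached saturation at 30 °C; 1 = growth at the plate median or of vehicle wells; lower values mean less growth of the strain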
Settings: growth OD

Measured: normalized growth

ClC1C(Cl)C(Cl)C(Cl)C(Cl)C1Cl (stereo unspecified)
active: S. cerevisiae deletion strains, locus YKL068W, stronger effect = lower value 0.902 | S. cerevisiae deletion strains, locus YKL085W, strain MDH1 (second series), stronger effect = lower value 0.909 | S. cerevisiae deletion strains, locus YKL085W, strain MDH1, stronger effect = lower value 0.909 | S. cerevisiae deletion strains, locus YKL160W, strain elf1, stronger effect = lower value 0.873 | S. cerevisiae deletion strains, locus YKR001C, strain vps1, stronger effect = lower value 0.879 | S. cerevisiae deletion strains, locus YLR027C, strain aat2, stronger effect = lower value 0.916 | S. cerevisiae deletion strains, locus YLR039C, strain RIC1, stronger effect = lower value 0.506 | S. cerevisiae deletion strains, locus YLR221C, strain rsa3, stronger effect = lower value 0.872 | S. cerevisiae deletion strains, locus YLR262C, strain YPT6 (second series), stronger effect = lower value 0.659 | S. cerevisiae deletion strains, locus YLR262C, strain YPT6, stronger effect = lower value 0.57 | S. cerevisiae deletion strains, locus YLR320W, strain mms22, stronger effect = lower value 0.622 | S. cerevisiae deletion strains, locus YLR342W, strain FKS1, stronger effect = lower value 0.89 | S. cerevisiae deletion strains, locus YML124C, strain tub3, stronger effect = lower value 0.929 | S. cerevisiae deletion strains, locus YMR058W, strain fet3, stronger effect = lower value 0.846 | S. cerevisiae deletion strains, locus YMR205C, strain PFK2, stronger effect = lower value 0.665 | S. cerevisiae deletion strains, locus YNL071W, strain lat1, stronger effect = lower value 0.638 | S. cerevisiae deletion strains, locus YOL147C, strain pex11, stronger effect = lower value 0.929 | S. cerevisiae deletion strains, locus YOR270C, strain vph1, stronger effect = lower value 0.67 | S. cerevisiae deletion strains, locus YPL051W, strain arl3, stronger effect = lower value 0.872 | S. cerevisiae deletion strains, locus YPL078C, strain atp4, stronger effect = lower value 0.865 | S. cerevisiae deletion strains, locus YPL256C, strain CLN2, stronger effect = lower value 0.821 | S. cerevisiae deletion strains, locus YPR119W, strain clb2, stronger effect = lower value 0.923 | S. cerevisiae deletion strains, locus YPR141C, strain kar3, stronger effect = lower value 0.89 | S. cerevisiae deletion strains, locus YPR167C, strain met16, stronger effect = lower value 0.91
inactive: S. cerevisiae deletion strains, locus YJR075W, strain HOC1, stronger effect = lower value 0.926 | S. cerevisiae deletion strains, locus YKL009W, strain mrt4, stronger effect = lower value 0.964 | S. cerevisiae deletion strains, locus YKL190W, strain CNB1, stronger effect = lower value 0.954 | S. cerevisiae deletion strains, locus YKR026C, strain gcn3, stronger effect = lower value 0.964 | S. cerevisiae deletion strains, locus YKR091W, strain srl3, stronger effect = lower value 0.963 | S. cerevisiae deletion strains, locus YLL001W, strain dnm1, stronger effect = lower value 0.938 | S. cerevisiae deletion strains, locus YLL026W, stronger effect = lower value 0.956 | S. cerevisiae deletion strains, locus YLL041C, strain sdh2, stronger effect = lower value 0.979 | S. cerevisiae deletion strains, locus YLR058C, strain SHM2, stronger effect = lower value 0.942 | S. cerevisiae deletion strains, locus YLR102C, strain apc9, stronger effect = lower value 0.935 | S. cerevisiae deletion strains, locus YLR113W, strain HOG1, stronger effect = lower value 0.862 | S. cerevisiae deletion strains, locus YLR258W, strain gsy2, stronger effect = lower value 0.969 | S. cerevisiae deletion strains, locus YLR268W, strain sec22, stronger effect = lower value 0.949 | S. cerevisiae deletion strains, locus YLR330W, strain CHS5, stronger effect = lower value 0.948 | S. cerevisiae deletion strains, locus YLR342W, strain FKS1 (second series), stronger effect = lower value 0.947 | S. cerevisiae deletion strains, locus YLR357W, strain rsc2, stronger effect = lower value 0.996 | S. cerevisiae deletion strains, locus YLR370C, strain arc18, stronger effect = lower value 0.975 | S. cerevisiae deletion strains, locus YLR371W, strain rom2, stronger effect = lower value 0.944 | S. cerevisiae deletion strains, locus YLR384C, strain iki3, stronger effect = lower value 0.991 | S. cerevisiae deletion strains, locus YLR418C, strain cdc73, stronger effect = lower value 0.843 | S. cerevisiae deletion strains, locus YML016C, strain PPZ1, stronger effect = lower value 0.945 | S. cerevisiae deletion strains, locus YML032C, strain rad52, stronger effect = lower value 0.927 | S. cerevisiae deletion strains, locus YML120C, strain ndi1, stronger effect = lower value 0.978 | S. cerevisiae deletion strains, locus YMR078C, strain ctf18, stronger effect = lower value 0.918 | S. cerevisiae deletion strains, locus YMR125W, strain sto1, stronger effect = lower value 1.03 | S. cerevisiae deletion strains, locus YMR129W, stronger effect = lower value 0.988 | S. cerevisiae deletion strains, locus YMR223W, strain ubp8, stronger effect = lower value 0.956 | S. cerevisiae deletion strains, locus YMR231W, strain pep5, stronger effect = lower value 1.01 | S. cerevisiae deletion strains, locus YMR263W, strain SAP30, stronger effect = lower value 0.955 | S. cerevisiae deletion strains, locus YMR307W, strain GAS1, stronger effect = lower value 1.07 | S. cerevisiae deletion strains, locus YNL067W, strain RPL9B, stronger effect = lower value 0.968 | S. cerevisiae deletion strains, locus YNL128W, strain TEP1, stronger effect = lower value 0.958 | S. cerevisiae deletion strains, locus YNL153C, strain GIM3, stronger effect = lower value 0.969 | S. cerevisiae deletion strains, locus YNL183C, strain NPR1, stronger effect = lower value 0.905 | S. cerevisiae deletion strains, locus YNL209W, strain ssb2, stronger effect = lower value 0.992 | S. cerevisiae deletion strains, locus YNL233W, strain BNI4, stronger effect = lower value 0.975 | S. cerevisiae deletion strains, locus YNL248C, strain rpa49, stronger effect = lower value 0.995 | S. cerevisiae deletion strains, locus YNL250W, strain rad50, stronger effect = lower value 0.909 | S. cerevisiae deletion strains, locus YNL271C, strain bni1, stronger effect = lower value 0.948 | S. cerevisiae deletion strains, locus YNL298W, strain CLA4, stronger effect = lower value 0.946 | S. cerevisiae deletion strains, locus YNL322C, strain KRE1 (second series), stronger effect = lower value 0.969 | S. cerevisiae deletion strains, locus YNL322C, strain KRE1, stronger effect = lower value 0.941 | S. cerevisiae deletion strains, locus YNR049C, strain mso1, stronger effect = lower value 0.975 | S. cerevisiae deletion strains, locus YNR052C, strain pop2, stronger effect = lower value 0.963 | S. cerevisiae deletion strains, locus YOL006C, strain TOP1, stronger effect = lower value 0.843 | S. cerevisiae deletion strains, locus YOL012C, strain htz1 0.8 | S. cerevisiae deletion strains, locus YOR001W, strain rrp6, stronger effect = lower value 0.963 | S. cerevisiae deletion strains, locus YOR061W, strain CKA2, stronger effect = lower value 0.948 | S. cerevisiae deletion strains, locus YOR069W, strain VPS5, stronger effect = lower value 0.963 | S. cerevisiae deletion strains, locus YOR070C, strain gyp1, stronger effect = lower value 0.965 | S. cerevisiae deletion strains, locus YOR080W, strain dia2, stronger effect = lower value 1.02 | S. cerevisiae deletion strains, locus YOR083W, strain WHI5, stronger effect = lower value 0.914 | S. cerevisiae deletion strains, locus YOR106W, strain vam3, stronger effect = lower value 0.942 | S. cerevisiae deletion strains, locus YOR136W, strain idh2, stronger effect = lower value 0.962 | S. cerevisiae deletion strains, locus YOR144C, strain elg1, stronger effect = lower value 0.94 | S. cerevisiae deletion strains, locus YOR184W, strain ser1, stronger effect = lower value 0.977 | S. cerevisiae deletion strains, locus YOR231W, strain MKK1, stronger effect = lower value 0.971 | S. cerevisiae deletion strains, locus YOR265W, strain rbl2, stronger effect = lower value 0.981 | S. cerevisiae deletion strains, locus YOR290C, strain snf2, stronger effect = lower value 0.921 | S. cerevisiae deletion strains, locus YOR316C, strain cot1, stronger effect = lower value 0.924 | S. cerevisiae deletion strains, locus YPL055C, strain LGE1, stronger effect = lower value 0.965 | S. cerevisiae deletion strains, locus YPL106C, strain sse1, stronger effect = lower value 1.01 | S. cerevisiae deletion strains, locus YPL240C, strain hsp82, stronger effect = lower value 0.978 | S. cerevisiae deletion strains, locus YPL241C, strain CIN2, stronger effect = lower value 0.961 | S. cerevisiae deletion strains, locus YPR163C, strain tif3, stronger effect = lower value 0.938 | S. cerevisiae deletion strains, strain wtn01, stronger effect = lower value 0.932 | S. cerevisiae strains, strain wild type, stronger effect = lower value 0.952

Source: PubChem BioAssay AID1159580 (chemical genetic matrix, 2015)
